Experimental data from PubChem BioAssay (Tox21).
“And” between values parts separate entries of the source, which are not always exact repeats. Equal values may be shown once. Values without a mark were called inactive. Results filed as inconclusive are left out. Where a call stands in place of a potency, no number is given. The source made the active and inactive calls. Unless noted, calls come from the whole dose curve; as a rule, active = well fitted curve in the direction sought with a large enough effect in the repeat runs; inconclusive = weak or mixed curves; inactive = no such curve, though single readings can be large; an effect the other way counts as inactive or inconclusive.

Assays:
[1] = qHTS assay to identify small molecule agonists of the estrogen receptor alpha (ER-alpha) signaling pathway in the presence of an antagonist - cell viability counter screen (AID 1259386);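 note: cells exposed to compounds for 22 h at 37 °C before the viability read; nearly all actives have a fitted effect of over 30% in size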; note: potency is the fitted concentration of half-maximal effect
In short: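 In this counter screen, compound effects on VM7Luc4E2 viability were tested in the presence of the antagonist ICI-182,780 at 10.0nM final. Compounds were dosed at 15 concentrations, exposure lasted 22hr, and the CellTiter-Fluor signal was read.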

[2] = qHTS assay to identify small molecule antagonists of the progesterone receptor (PR) signaling pathway - cell viability counter screen (AID 1346798); note: nearly all actives have a fitted effect of over 50% in size; note: potency is the fitted concentration of half-maximal effect
In short: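 PR-UAS-bla HEK293T cells in medium with 2% charcoal-stripped FBS were treated with compounds plus R5020 for 16 hr at 37C. Cell viability was then read by CellTiter-Glo luminescence after 30 min at room temperature in the same wells.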

[3] = qHTS assay to identify small molecule agonists of the progesterone receptor (PR) signaling pathway - cell viability counter screen (AID 1346799; calls by dose curve; note: nearly all actives have a fitted effect of over 45% in size; note: potency is the fitted concentration of half-maximal effect)
In short: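 PR-UAS-bla HEK293T cells, 3,000 per well in medium with 2% charcoal-stripped FBS, were preincubated 6 hr at 37C, then exposed to compounds for 16 hr; viability was read as CellTiter-Glo luminescence after 30 min at room temperature.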

[4] = qHTS assay to identify small molecule agonists of the TGF-beta/Smad signaling pathway - cell viability counter screen (AID 1346829); note: nearly all actives have a fitted effect of over 45% in size; note: potency is the fitted concentration of half-maximal effect
In short: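 CellTiter-Glo luminescence readout; SBE-bla HEK 293T cells, overnight plating, compound 5 hr at 37 C/5% CO2, then bla substrate 2 hr RT, then CellTiter-Glo 30 min RT.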

[5] = Human pregnane X receptor (PXR) small molecule agonists, qHTS cell viability counter screen (AID 1346977); note: nearly all actives have a fitted effect of over 50% in size; note: potency is the fitted concentration of half-maximal effect
In short: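 PXR-Luc HepG2 cells in medium with 5% charcoal-stripped FBS were pre-incubated 5hr, then exposed to compounds for 24hr at 37C. Viability was read in the same wells by CellTiter-Fluor fluorescence, reagent added after 23hr with a 1hr incubation.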

[6] = Caspase-3/7 induction in CHO-K1 cells by small molecules, qHTS cell viability counter screen (AID 1346979); note: nearly all actives have a fitted effect of over 35% in size; note: potency is the fitted concentration of half-maximal effect
In short: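 Wild-type CHO-K1 cells were seeded at 1,500 per well, rested 5hr at 37 C, then exposed to compounds in DMSO. After 16hr, CellTiter-Fluor reagent was added and fluorescence read 1hr later as the viability measure.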

[7] = Caspase-3/7 induction in HepG2 cells by small molecules, qHTS cell viability counter screen (AID 1346981); note: nearly all actives have a fitted effect of over 30% in size; note: potency is the fitted concentration of half-maximal effect
In short: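 In this quantitative HTS counter screen, compounds delivered in DMSO were left on unmodified HepG2 cells for 16 hr at 37 C. Viability was then determined fluorometrically with CellTiter-Fluor, in parallel with caspase-3/7 induction in the same wells.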

[8] = qHTS assay to identify small molecule antagonists of the TGF-beta/Smad signaling pathway - cell viability counter screen (AID 1346824); note: nearly all actives have a fitted effect of over 50% in size; note: potency is the fitted concentration of half-maximal effect
In short: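 Cytotoxicity counter-screen run in the same wells as the beta-lactamase Smad reporter read: CellTiter-Glo luminescence after 30 min at room temperature. HEK 293T SBE-bla cells had 5 hr compound exposure at 37 C with TGF-beta1 (0.25 ng/mL stock).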

[9] = target: Thyrotropin-releasing hormone receptor (Homo sapiens) (UniProt P34981); test: qHTS assay to identify small molecule antagonists of the thyrotropin-releasing hormone receptor (TRHR) signaling pathway (AID 1346877; active = well fitted inhibition curve with a large enough effect in the repeat runs, not every such curve was filed as active; note: series mostly up to about 51 µM)
Chain of Thyrotropin-releasing hormone receptor (Homo sapiens) (P34981 whole entry, looked up): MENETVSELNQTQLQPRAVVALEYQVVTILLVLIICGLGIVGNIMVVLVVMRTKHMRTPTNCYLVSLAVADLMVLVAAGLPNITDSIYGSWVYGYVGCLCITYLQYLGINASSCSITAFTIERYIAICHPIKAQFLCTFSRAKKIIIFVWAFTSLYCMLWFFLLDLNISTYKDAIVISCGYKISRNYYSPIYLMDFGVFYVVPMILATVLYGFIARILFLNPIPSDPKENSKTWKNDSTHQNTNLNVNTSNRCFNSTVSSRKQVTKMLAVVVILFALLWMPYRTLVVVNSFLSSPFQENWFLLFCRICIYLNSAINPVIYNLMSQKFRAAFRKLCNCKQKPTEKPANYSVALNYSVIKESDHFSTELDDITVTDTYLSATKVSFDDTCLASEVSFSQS
In short: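 Kinetic fluorescence (3 min, 1 s resolution) following stimulation with TRH at 1 nM final; HEK293 cells bearing human TRHR; 5 min compound preincubation at RT; concentration-response over 15 points, triplicates.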

[10] = Caspase-3/7 induction in HepG2 cells by small molecules, qHTS assay (AID 1346978); note: nearly all actives have a fitted effect of over 15% in size; note: potency is the fitted concentration of half-maximal effect
In short: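 Caspase-3/7 induction was measured by Caspase-Glo 3/7 luminescence (30 min, room temperature) after a 17 hr compound exposure of wild-type HepG2 cells seeded at 2,000 per well and pre-incubated 5 hr.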

[11] = Caspase-3/7 induction in CHO-K1 cells by small molecules, qHTS assay (AID 1346980); note: nearly all actives have a fitted effect of over 15% in size; note: potency is the fitted concentration of half-maximal effect
In short: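 Luminescent Caspase-Glo 3/7 read (30min, room temperature) quantified apoptosis induction. Cells were wild-type CHO-K1, treated with compound for 17hr at 37 C and 5% CO2.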

[12] = target: Cytochrome P450 2D6 (Homo sapiens) (UniProt P10635); test: Cytochrome P450 Family 2 Subfamily D Member 6 (CYP2D6) small molecule antagonists: luciferase reporter qHTS assay (AID 1671196); note: nearly all actives have a fitted effect of over 50% in size; note: potency is the fitted concentration of half-maximal effect
Chain of Cytochrome P450 2D6 (Homo sapiens) (P10635 whole entry, looked up): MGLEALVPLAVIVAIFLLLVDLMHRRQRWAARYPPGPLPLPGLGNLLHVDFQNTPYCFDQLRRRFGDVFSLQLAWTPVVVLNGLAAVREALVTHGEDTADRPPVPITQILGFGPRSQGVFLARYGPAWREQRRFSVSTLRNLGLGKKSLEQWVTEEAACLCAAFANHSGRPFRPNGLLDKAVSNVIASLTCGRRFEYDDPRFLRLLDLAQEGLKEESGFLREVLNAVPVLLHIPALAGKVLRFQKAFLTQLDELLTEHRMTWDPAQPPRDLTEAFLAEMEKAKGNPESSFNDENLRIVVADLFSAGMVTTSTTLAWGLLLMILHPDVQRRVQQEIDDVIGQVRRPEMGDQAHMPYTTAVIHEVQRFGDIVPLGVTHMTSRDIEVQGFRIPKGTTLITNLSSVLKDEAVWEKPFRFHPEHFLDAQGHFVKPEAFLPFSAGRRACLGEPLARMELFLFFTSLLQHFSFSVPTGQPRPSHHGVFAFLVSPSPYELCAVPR
In short: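 Test chemicals meet CYP2D6 plus proluciferin substrate (10 min, RT); NADPH regenerating solution then drives turnover for 1 h. Detection reagent halts the reaction; luminescence measured after 20 min.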

[13] = target: Nuclear receptor subfamily 1 group I member 2 (Homo sapiens) (UniProt O75469); test: Human pregnane X receptor (PXR) small molecule agonists, qHTS assay (AID 1346982); note: nearly all actives have a fitted effect of over 35% in size; note: potency is the fitted concentration of half-maximal effect
Chain of Nuclear receptor subfamily 1 group I member 2 (Homo sapiens) (O75469 whole entry, looked up): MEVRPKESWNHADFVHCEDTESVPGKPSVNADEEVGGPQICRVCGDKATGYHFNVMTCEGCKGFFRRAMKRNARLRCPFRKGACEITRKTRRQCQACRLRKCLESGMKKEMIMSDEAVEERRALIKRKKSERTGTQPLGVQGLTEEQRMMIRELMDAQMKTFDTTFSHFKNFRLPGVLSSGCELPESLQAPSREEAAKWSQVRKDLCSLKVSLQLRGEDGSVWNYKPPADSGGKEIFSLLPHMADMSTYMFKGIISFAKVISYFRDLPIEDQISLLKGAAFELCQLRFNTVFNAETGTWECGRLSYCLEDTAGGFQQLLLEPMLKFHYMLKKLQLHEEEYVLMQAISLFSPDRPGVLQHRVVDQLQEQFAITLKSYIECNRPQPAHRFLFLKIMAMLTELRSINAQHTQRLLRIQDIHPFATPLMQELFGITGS
In short: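 Reporter HepG2 cells expressing PXR-Luc are cultured in charcoal-stripped FBS (5%), treated with compounds for 24 hr at 37 C, and assayed by ONE-Glo luminescence after 30 min at room temperature.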

[14] = qHTS assay to identify small molecule agonists of the TGF-beta/Smad signaling pathway (AID 1346859; active = well fitted activation curve with a large enough effect in the signal ratio in the repeat runs, not every such curve was filed as active; the % refers to the signal ratio; note: series mostly up to about 77 µM)
In short: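 HEK 293T cells stably carrying a beta-lactamase reporter driven by the Smad binding element were seeded overnight, exposed to DMSO-dissolved compounds for 5 hr at 37 C, 5% CO2, then loaded with FRET substrate for 2 hr at room temperature.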

[15] = target: Thyrotropin-releasing hormone receptor (Homo sapiens) (UniProt P34981); test: qHTS assay to identify small molecule agonists of the thyrotropin-releasing hormone receptor (TRHR) signaling pathway (AID 1346891; calls by dose curve; note: series mostly up to about 58 µM)
In short: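 TRHR-expressing HEK293 cells were plated 18 h at 37 °C/5% CO2, loaded with calcium dye 2 h at 37 °C, then given compound in DMSO; fluorescence was read kinetically for 3 min at 1 s intervals.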

[16] = target: Nuclear receptor subfamily 1 group I member 2 (Rattus norvegicus) (UniProt Q9R1A7); test: Rat pregnane X receptor (rPXR) activation by small molecules, qHTS assay (AID 1346983); conditions: rPXR luciferase reporter cells, One-Glo luminescence, 24 h; max activation: stronger effect = higher value; note: nearly all actives have a fitted effect of over 20% in size
Chain of Nuclear receptor subfamily 1 group I member 2 (Rattus norvegicus) (Q9R1A7 whole entry, looked up): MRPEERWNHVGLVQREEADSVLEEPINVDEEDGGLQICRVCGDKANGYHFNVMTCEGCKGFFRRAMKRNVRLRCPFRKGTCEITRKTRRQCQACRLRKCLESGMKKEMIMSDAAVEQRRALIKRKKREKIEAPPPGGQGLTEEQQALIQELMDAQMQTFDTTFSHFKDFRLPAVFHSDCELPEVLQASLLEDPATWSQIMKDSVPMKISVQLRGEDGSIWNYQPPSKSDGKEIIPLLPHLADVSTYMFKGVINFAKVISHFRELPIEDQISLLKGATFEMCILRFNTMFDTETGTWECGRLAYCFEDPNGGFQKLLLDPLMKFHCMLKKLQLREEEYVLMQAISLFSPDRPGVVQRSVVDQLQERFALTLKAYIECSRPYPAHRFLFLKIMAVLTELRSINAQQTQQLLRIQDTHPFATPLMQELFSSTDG
In short: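 Luminescent readout (One-Glo luciferase, 30 min room temperature) followed 24 hr compound treatment at 37 C of rPXR cells plated 2,000 per well and preincubated 5hr; qHTS format with compounds delivered in DMSO.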

| SMILES | Potency [1] | Potency [2] | Potency [3] | Potency [4] | Potency [5] | Potency [6] | Potency [7] | Potency [8] | Potency [9] | Potency [10] | Potency [11] | Potency [12] | Potency [13] | Potency [14] | Potency [15] | max activation [16] [%] |
| --- | --- | --- | --- | --- | --- | --- | --- | --- | --- | --- | --- | --- | --- | --- | --- | --- |
| O=[N+]([O-])c1cc([N+](=O)[O-])c2ccc(S(=O)(=O)O)cc2c1O | 19.2 µM (active) | inactive | inactive | inactive | 27.1 µM (active) | 21.6 µM (active) | 24.2 µM (active) | – | – | – | – | – | – | – | – | – |
| CCCCc1oc2ccc(NS(C)(=O)=O)cc2c1C(=O)c1ccc(OCCCN(CCCC)CCCC)cc1 | 33.5 µM (active) | 18.8 µM (active) | 13.3 µM (active) | – | 18.8 µM (active) | 16.8 µM (active) | 26.6 µM (active) | 23.9 µM (active) | inactive | 18.8 µM (active) | inactive | 11 µM (active) | – | – | – | – |
| CCOc1nc2cccc(C(=O)OC(C)OC(=O)OC3CCCCC3)c2n1Cc1ccc(-c2ccccc2-c2nn[nH]n2)cc1 (centres undefined) | inactive | 21.7 µM (active) | 19.3 µM (active) | – | – | 34.3 µM (active) | – | – | – | – | 43.2 µM (active) | – | 24.3 µM (active) | – | – | – |
| C=CC(=O)OCC(CO)(COC(=O)C=C)COC(=O)C=C | 17.3 µM (active) and 27.3 µM (active) | 17.3 µM (active) and 27.3 µM (active) | 27.4 µM (active) and 30.6 µM (active) | – | 17.8 µM (active) and 21.7 µM (active) | 2.74 µM (active) and 6.11 µM (active) | 17.3 µM (active) and 21.7 µM (active) | – | inactive | 19.4 µM (active) and 24.3 µM (active) | 2.44 µM (active) and 6.11 µM (active) | – | – | – | – | – |
| CCc1cc(Cc2cc(CC)cc(C(C)(C)C)c2O)c(O)c(C(C)(C)C)c1 | 48.6 µM (active) | 38.6 µM (active) | 30.6 µM (active) | 54.9 µM (active) | 30.6 µM (active) | 38.6 µM (active) | 54.5 µM (active) | 49 µM (active) | – | 68.6 µM (active) | 54.5 µM (active) | inactive | 0.686 µM (active) | inactive | – | – |
| CCOC(=O)c1nc(C(Cl)(Cl)Cl)n(-c2ccc(Cl)cc2Cl)n1 | inactive | 61.1 µM (active) | 61.1 µM (active) | inactive | 54.5 µM (active) | 54.5 µM (active) | – | inactive | – | inactive | inactive | 14.2 µM (active) | 19.3 µM (active) | – | – | – |
| Cc1cc(N)c(S(=O)(=O)O)cc1Cl | inactive | inactive | inactive | inactive | inactive | inactive | inactive | inactive | inactive | inactive | inactive | inactive | inactive | inactive | inactive | – |
| CCCCCCCCCCCCCC[P+](CCCC)(CCCC)CCCC (tested in a mixture with another compound) | 8.69 µM (active) | 30.8 µM (active) | 30.8 µM (active) | 31.1 µM (active) | 12.3 µM (active) | 7.74 µM (active) | 24.5 µM (active) | 27.7 µM (active) | inactive | 27.5 µM (active) | inactive | 0.113 µM (active) | 7.74 µM (active) | – | inactive | – |
| O=C1C=CC(=O)N1 | 70.4 µM (active) | 55.9 µM (active) | 62.8 µM (active) | – | – | 5.59 µM (active) | – | – | inactive | – | inactive | inactive | inactive | inactive | inactive | – |
| [Cl][Bi]([Cl])([c]1ccccc1)([c]1ccccc1)[c]1ccccc1 | 24.2 µM (active) | 3.05 µM (active) | 1.71 µM (active) | – | 3.83 µM (active) | 3.05 µM (active) | 68.2 µM (active) | – | – | inactive | – | 6.29 µM (active) | 0.483 µM (active) | – | – | – |
| N=C1N=C(N)c2ccccc21 | inactive | inactive | inactive | – | 27.3 µM (active) | 61.1 µM (active) | 27.3 µM (active) | inactive | inactive | 54.5 µM (active) | – | 56.4 µM (active) | 24.3 µM (active) | inactive | inactive | – |
| CN(C/C=C/C#CC(C)(C)C)Cc1cccc2ccccc12 | inactive | 26.6 µM (active) | 13.3 µM (active) | – | inactive | inactive | inactive | inactive | inactive | inactive | inactive | 0.275 µM (active) | – | inactive | inactive | 0.136 |
| CCN(CCC#N)c1ccc(N=Nc2c(Cl)cc([N+](=O)[O-])cc2Cl)cc1 | 8.63 µM (active) | inactive | inactive | – | – | 48.6 µM (active) | – | inactive | inactive | inactive | – | inactive | 12.2 µM (active) | inactive | inactive | – |
| O=C(OCC(COC(=O)c1ccccc1)(COC(=O)c1ccccc1)COC(=O)c1ccccc1)c1ccccc1 | inactive | inactive | inactive | inactive | inactive | inactive | inactive | – | inactive | – | inactive | inactive | inactive | inactive | inactive | – |
| CC(C)(C)c1ccc(C(=O)O)cc1 | inactive | inactive | inactive | inactive | inactive | inactive | inactive | inactive | – | inactive | – | inactive | – | inactive | – | – |
| OC1(c2ccc(Cl)c(C(F)(F)F)c2)CCN(CCCC(c2ccc(F)cc2)c2ccc(F)cc2)CC1 | 33.5 µM (active) | 13.3 µM (active) | 13.3 µM (active) | 19 µM (active) | 10.6 µM (active) | 13.3 µM (active) | 18.8 µM (active) | 19 µM (active) | inactive | – | – | 4.9 µM (active) | inactive | – | inactive | – |
